The supplement of paper PMC6555819

Experiments:
Assay in all cases: PBM binding z-score (relative to random genomic background probes); higher = stronger binding; sequences stand for … in GC…GCGATTGACAGCGTAGAATGAAGG
[1] = system: FXR:RXRa (NR concentration 270 nM, RXRa partner concentration 90 nM)
Method in brief: (§1)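 Antibodies against each partner of ligand-free nuclear receptor dimers (one per run) detected binding on custom Agilent 4×180K protein-binding microarrays after 1 h incubation. The double-stranded probes had 34-nt variable regions carrying direct-repeat seeds, single-nucleotide variants, half-site ablations and random human genomic background sequences. Binding z-scores, from regression-normalized fluorescence, use the random background probes as reference.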

[2] = system: LXRa:RXRa (NR concentration 270 nM, RXRa partner concentration 90 nM)
Method in brief: as §1

[3] = system: LXRa homodimer (NR concentration 270 nM)
Method in brief: as §1

[4] = system: LXRb:RXRa (NR concentration 270 nM, RXRa partner concentration 90 nM)
Method in brief: as §1

[5] = system: LXRb homodimer (NR concentration 270 nM)
Method in brief: as §1

[6] = system: PPARa:RXRa (NR concentration 270 nM, RXRa partner concentration 90 nM)
Method in brief: as §1

[7] = system: PPARg:RXRa (NR concentration 180 nM, RXRa partner concentration 90 nM)
Method in brief: as §1

[8] = system: PPARg:RXRa 270nM:90nM, anti-RXR (NR concentration 270 nM, RXRa partner concentration 90 nM)
Method in brief: as §1

[9] = system: PPARg:RXRa 30nM:10nM, anti-RXR (NR concentration 30 nM, RXRa partner concentration 10 nM)
Method in brief: as §1

[10] = system: PPARg:RXRa 90nM:30nM, anti-RXR (NR concentration 90 nM, RXRa partner concentration 30 nM)
Method in brief: as §1

[11] = system: PPARg:RXRa DBDmut IVT, anti-RXR (DBD mutation: RXRa K156A/R161A, NR concentration 270 nM, RXRa partner concentration 90 nM)
Method in brief: as §1

[12] = system: PPARg:RXRa IVT, anti-PPARg (NR concentration 270 nM, RXRa partner concentration 90 nM)
Method in brief: as §1

[13] = system: PPARg DBDmut:RXRa IVT, anti-PPARg (DBD mutation: PPARg1 K132A/R137A, NR concentration 270 nM, RXRa partner concentration 90 nM)
Method in brief: as §1

[14] = system: PPARg DBDmut IVT, anti-PPARg (DBD mutation: PPARg1 K132A/R137A, NR concentration 270 nM)
Method in brief: as §1

[15] = system: PPARg homodimer (NR concentration 180 nM)
Method in brief: as §1

[16] = system: PXR:RXRa (NR concentration 270 nM, RXRa partner concentration 90 nM)
Method in brief: as §1

[17] = system: PXR homodimer (NR concentration 270 nM)
Method in brief: as §1

[18] = system: RARa:RXR (NR concentration 270 nM, RXRa partner concentration 90 nM)
Method in brief: as §1

[19] = system: RARa homodimer (NR concentration 270 nM)
Method in brief: as §1

[20] = system: RARb:RXRa (NR concentration 270 nM, RXRa partner concentration 90 nM)
Method in brief: as §1

Sequence	PBM binding z-score [1]	PBM binding z-score [2]	PBM binding z-score [3]	PBM binding z-score [4]	PBM binding z-score [5]	PBM binding z-score [6]	PBM binding z-score [7]	PBM binding z-score [8]	PBM binding z-score [9]	PBM binding z-score [10]	PBM binding z-score [11]	PBM binding z-score [12]	PBM binding z-score [13]	PBM binding z-score [14]	PBM binding z-score [15]	PBM binding z-score [16]	PBM binding z-score [17]	PBM binding z-score [18]	PBM binding z-score [19]	PBM binding z-score [20]
CTCGAAAGGTCGTGCTCAGGTGACTATACCAAAC	5.25	3.88	0.561	3.69	0.323	4.97	2.84	3.95	1.46	2.76	1.01	2.13	-0.324	0.674	1.85	3.67	0.399	4.75	0.319	4
GCTACTGGGGCAAAGCAGGTTACCATAAGGTTGG	0.552	0.174	-0.316	0.4	-0.276	2.24	2.37	2.63	0.398	1.52	6.4	5.54	0.032	-0.0829	0.182	0.319	-0.456	0.495	-0.534	1.12
CCTAGCGGGCCAGGGTCACTCAAGCATTTCGCTT	2.02	1.7	-0.501	1.75	-1.09	3.22	0.585	1.45	-0.704	0.334	-0.418	0.39	-1.58	-1.58	0.563	2.61	-0.612	3.38	-0.206	2.53
GAAACGAGGGCAAGTTGATAGCAGAGTTTGATGG	1.07	0.537	-0.42	0.157	-0.895	2.38	1.76	1.76	0.251	1.2	5.01	4.04	0.483	0.387	0.633	0.91	1.01	0.741	-0.324	2.48
GCGACTGGGGCAAAACAGGTTACCATAAGGTTGG	0.267	0.15	-0.287	0.476	-0.432	1.12	1.22	0.615	-0.338	-0.0458	3.9	3.17	-0.443	-0.478	-0.0203	0.334	-0.325	0.794	-0.332	0.897
TTACCAAGGTGAAAGGTCGTTCATGCACGCCTTG	3.83	3.72	0.593	3.18	-0.344	5.32	8.83	8.22	8.68	8.9	2.97	5.04	0.222	0.115	1.16	3.93	0.838	5.63	0.139	3.06
CCTCGGAGGACAACAGGAGGGCAGAGCTGCCAGA	-0.363	-0.203	-0.39	-0.91	-0.963	-0.724	-0.101	-1.25	-1.32	-1.32	-0.405	-0.306	-2.18	-1.69	-0.00297	-0.394	-0.631	-0.517	-0.328	1.73
CCTACTGGGCCATCAGGCCATTGATATCAACGTT	0.133	-0.192	-0.106	-0.246	-0.678	0.569	1.16	1.79	0.105	0.915	3.85	3.8	-0.657	-0.731	0.142	-0.281	-0.336	-0.428	-0.00311	0.28
GATACAGGGTCAAGGGCAGAGTACGCGTATTGAT	6.94	4.74	0.422	4.1	0.257	5.92	6.21	5.97	2.9	4.69	2.9	4.2	0.998	0.413	2.15	4.01	0.827	4.22	0.496	4.77
CCTAGCAGGCCAATGTGGGTCACTCAAGGCTTGA	0.735	1.67	-0.413	0.94	-1.16	3.33	1.94	2.65	0.359	1.74	4.05	4.91	-0.196	-1.11	0.296	1.24	-0.313	1.55	-0.725	1.54
ATCGAAAGGTCGACGAGGTGCGTATACACCGTTT	4.16	2.96	-0.0247	2.54	0.0651	4.07	2.24	2.73	0.695	1.53	0.356	1.41	0.639	-0.109	1.06	3.37	-0.325	2.45	-0.212	3.79
ACAGACAGGTGAGTGTAGGTAACTCAGCTGGACG	0.257	-0.0272	-0.446	-0.538	-0.878	0.215	0.458	0.248	-0.279	-0.0696	0.831	1.24	-0.529	-0.0544	0.128	-0.121	0.0184	0.216	0.676	0.392
CGTCCAAGGTCAAGGTCAGAGAAAGAGACTCGAA	7.9	5.84	0.844	4.67	0.838	5.99	6.4	6.27	2.49	5.02	4.02	4.66	0.309	-0.449	3.52	4.81	1.27	5.48	2.01	5.62
TCTAGTTGGTCACGGAAGTCACACACGACGGGTA	0.525	0.526	0.27	0.598	0.323	1.21	1.27	1.85	3.33	2.65	2.3	2.31	1.45	0.841	1.08	0.653	0.0861	1.01	1.21	1.65
